The text below walks through data of ChEMBL document CHEMBL2218924, “A broad activity screen in support of a chemogenomic map for kinase signalling research and drug discovery” (Biochem J, 2013).

A word on the residual activity: it is the signal under treatment as a percentage of the control signal.

Assay [1] deals with T1, Ephrin type-A receptor 3 (Homo sapiens) (UniProt P29320).
T1 sequence (whole entry): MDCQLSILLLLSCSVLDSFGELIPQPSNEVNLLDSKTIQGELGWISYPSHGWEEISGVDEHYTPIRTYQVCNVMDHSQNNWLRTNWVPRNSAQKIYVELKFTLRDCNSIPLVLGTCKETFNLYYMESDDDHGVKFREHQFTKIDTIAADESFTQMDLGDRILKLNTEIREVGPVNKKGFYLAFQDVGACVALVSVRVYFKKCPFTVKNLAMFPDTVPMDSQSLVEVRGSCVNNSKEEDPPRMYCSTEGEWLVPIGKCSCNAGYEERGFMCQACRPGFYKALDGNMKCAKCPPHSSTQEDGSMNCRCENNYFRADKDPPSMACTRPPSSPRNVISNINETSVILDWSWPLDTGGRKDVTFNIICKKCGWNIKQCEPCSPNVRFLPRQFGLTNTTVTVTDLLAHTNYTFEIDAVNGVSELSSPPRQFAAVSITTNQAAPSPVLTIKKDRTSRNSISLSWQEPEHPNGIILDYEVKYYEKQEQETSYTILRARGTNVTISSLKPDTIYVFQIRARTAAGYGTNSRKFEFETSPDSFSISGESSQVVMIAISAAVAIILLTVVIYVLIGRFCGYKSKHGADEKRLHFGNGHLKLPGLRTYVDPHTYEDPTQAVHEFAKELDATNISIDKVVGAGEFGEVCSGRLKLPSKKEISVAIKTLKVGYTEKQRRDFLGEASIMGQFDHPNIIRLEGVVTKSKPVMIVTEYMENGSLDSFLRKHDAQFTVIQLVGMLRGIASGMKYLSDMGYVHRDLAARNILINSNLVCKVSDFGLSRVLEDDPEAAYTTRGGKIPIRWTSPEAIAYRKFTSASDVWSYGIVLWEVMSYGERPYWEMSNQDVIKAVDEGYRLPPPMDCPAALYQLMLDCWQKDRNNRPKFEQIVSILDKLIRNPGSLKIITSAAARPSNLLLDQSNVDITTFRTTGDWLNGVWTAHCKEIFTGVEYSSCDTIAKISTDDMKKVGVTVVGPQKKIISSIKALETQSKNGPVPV
The settings on record: at 10 µM.

Assay [2] addresses Ephrin type-A receptor 4 (Homo sapiens) (UniProt P54764). The settings on record: at 1 µM.
The target is the same in assay [3]. The note with it: at 10 µM.
The target in assay [4] is Ephrin type-A receptor 5 (Homo sapiens) (UniProt P54756). The settings on record: at 1 µM.
Assay [5] has the same target. The note with it: at 10 µM.
Assay [6] deals with Ephrin type-A receptor 7 (Homo sapiens) (UniProt Q15375). The note with it: at 1 µM.
Assay [7] shares this target. The settings on record: at 10 µM.
In assay [8] the target is T2, Ephrin type-A receptor 8 (Homo sapiens) (UniProt P29322).
T2 sequence (whole entry): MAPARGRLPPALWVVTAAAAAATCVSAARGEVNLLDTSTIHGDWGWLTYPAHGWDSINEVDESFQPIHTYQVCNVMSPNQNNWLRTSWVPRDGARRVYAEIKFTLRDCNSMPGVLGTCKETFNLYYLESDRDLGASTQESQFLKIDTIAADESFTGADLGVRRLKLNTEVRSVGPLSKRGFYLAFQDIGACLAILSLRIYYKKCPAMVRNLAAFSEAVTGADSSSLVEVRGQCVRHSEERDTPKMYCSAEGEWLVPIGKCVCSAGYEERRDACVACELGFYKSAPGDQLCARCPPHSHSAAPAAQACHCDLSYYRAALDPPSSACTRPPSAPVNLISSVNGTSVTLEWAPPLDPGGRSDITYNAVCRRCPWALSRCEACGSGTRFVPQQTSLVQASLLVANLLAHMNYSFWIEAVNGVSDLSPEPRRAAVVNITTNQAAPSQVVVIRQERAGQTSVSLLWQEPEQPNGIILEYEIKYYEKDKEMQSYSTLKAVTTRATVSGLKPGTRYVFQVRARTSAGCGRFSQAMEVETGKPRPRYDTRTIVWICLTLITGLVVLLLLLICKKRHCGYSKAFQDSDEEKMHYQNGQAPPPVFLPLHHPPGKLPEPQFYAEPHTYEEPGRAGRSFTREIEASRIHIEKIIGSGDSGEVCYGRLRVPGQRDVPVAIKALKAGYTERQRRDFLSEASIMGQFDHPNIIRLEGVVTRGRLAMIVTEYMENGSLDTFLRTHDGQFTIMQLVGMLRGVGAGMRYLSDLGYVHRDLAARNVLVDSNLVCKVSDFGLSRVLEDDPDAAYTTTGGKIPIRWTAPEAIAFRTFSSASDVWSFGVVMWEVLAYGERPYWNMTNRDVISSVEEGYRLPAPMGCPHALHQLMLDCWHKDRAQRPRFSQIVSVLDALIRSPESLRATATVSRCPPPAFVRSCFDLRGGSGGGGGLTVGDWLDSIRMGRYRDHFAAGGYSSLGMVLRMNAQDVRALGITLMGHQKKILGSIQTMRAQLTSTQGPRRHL
The settings on record: at 1 µM.

Assay [9] concerns the target T2, Ephrin type-A receptor 8 (Homo sapiens). The settings on record: at 10 µM.
For assay [10], the target named is T3, Ephrin type-B receptor 1 (Homo sapiens) (UniProt P54762).
T3 sequence (whole entry): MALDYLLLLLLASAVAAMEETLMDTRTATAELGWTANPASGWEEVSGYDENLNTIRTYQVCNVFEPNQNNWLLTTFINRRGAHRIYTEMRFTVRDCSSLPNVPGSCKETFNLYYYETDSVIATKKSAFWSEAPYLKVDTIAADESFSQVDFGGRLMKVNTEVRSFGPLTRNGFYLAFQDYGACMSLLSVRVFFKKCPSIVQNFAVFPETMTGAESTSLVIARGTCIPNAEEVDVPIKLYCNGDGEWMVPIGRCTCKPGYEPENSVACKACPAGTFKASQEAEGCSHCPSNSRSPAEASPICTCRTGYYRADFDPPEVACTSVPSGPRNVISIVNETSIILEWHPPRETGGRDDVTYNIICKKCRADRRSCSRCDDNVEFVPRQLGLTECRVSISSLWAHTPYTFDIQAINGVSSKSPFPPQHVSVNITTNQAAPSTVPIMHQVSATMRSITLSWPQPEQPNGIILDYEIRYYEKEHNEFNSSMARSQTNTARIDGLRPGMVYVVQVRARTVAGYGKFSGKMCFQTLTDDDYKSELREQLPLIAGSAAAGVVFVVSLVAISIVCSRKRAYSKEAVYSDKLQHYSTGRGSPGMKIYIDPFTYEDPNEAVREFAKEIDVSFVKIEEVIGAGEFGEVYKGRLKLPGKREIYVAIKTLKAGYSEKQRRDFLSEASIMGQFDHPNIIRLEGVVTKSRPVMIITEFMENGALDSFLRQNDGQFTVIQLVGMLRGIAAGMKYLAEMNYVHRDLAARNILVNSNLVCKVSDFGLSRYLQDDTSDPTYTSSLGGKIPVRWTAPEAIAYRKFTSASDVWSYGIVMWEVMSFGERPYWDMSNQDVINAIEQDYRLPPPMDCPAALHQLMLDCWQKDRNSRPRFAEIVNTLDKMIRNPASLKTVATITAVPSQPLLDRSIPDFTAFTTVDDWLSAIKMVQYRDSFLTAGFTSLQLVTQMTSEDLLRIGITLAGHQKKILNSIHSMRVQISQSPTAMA
The settings on record: at 1 µM.

Ephrin type-A receptor 7 (Homo sapiens), sequence (Q15375 28-998 limits assumed): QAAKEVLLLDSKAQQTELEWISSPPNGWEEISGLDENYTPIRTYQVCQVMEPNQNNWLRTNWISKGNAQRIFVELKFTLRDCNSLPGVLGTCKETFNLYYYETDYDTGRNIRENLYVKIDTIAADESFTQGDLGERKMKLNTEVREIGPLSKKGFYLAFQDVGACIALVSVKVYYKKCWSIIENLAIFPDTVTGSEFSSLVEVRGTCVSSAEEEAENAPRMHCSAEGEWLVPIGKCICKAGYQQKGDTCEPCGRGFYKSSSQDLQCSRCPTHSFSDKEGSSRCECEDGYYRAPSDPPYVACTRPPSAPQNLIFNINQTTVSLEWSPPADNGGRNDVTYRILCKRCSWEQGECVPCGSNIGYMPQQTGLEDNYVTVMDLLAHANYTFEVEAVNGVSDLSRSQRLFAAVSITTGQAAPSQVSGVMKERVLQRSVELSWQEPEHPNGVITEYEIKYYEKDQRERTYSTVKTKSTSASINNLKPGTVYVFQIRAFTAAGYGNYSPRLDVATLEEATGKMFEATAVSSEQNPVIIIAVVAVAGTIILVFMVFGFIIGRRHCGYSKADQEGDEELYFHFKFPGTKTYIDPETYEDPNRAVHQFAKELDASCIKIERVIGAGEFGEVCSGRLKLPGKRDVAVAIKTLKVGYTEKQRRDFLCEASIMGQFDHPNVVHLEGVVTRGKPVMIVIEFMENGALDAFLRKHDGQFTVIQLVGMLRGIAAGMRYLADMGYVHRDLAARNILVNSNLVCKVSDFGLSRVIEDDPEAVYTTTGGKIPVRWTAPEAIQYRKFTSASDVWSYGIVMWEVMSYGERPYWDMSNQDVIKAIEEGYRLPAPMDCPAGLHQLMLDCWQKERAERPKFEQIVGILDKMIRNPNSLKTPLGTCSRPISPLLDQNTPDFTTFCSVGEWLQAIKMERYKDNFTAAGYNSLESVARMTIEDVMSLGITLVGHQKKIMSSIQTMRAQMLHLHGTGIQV
Ephrin type-A receptor 4 (Homo sapiens), sequence (P54764 whole entry): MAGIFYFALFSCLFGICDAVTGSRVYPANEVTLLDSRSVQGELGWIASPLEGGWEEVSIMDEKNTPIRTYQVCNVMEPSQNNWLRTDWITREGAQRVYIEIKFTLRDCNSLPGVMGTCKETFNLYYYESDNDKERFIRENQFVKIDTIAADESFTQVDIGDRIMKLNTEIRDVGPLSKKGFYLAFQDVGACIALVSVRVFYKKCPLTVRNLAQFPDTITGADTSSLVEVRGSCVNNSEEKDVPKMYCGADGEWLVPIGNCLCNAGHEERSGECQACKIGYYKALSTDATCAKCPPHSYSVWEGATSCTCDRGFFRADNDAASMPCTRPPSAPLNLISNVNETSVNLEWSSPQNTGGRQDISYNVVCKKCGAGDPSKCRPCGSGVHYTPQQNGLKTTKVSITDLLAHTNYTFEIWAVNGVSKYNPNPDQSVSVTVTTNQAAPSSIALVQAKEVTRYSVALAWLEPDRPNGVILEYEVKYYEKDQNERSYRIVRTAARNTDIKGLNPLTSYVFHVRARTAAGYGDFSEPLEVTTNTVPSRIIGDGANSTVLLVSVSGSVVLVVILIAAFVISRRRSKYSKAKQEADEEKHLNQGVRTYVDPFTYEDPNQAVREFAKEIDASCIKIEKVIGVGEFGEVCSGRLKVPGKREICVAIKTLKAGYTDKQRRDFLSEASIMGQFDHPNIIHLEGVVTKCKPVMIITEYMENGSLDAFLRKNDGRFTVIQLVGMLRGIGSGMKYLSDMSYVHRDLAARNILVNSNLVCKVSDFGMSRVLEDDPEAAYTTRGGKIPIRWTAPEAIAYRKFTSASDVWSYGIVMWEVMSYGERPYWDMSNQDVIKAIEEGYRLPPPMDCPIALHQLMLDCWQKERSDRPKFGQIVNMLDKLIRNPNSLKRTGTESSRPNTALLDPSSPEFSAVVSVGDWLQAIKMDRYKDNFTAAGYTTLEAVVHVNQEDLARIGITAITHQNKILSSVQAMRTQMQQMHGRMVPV
Ephrin type-A receptor 5 (Homo sapiens), sequence (P54756 whole entry): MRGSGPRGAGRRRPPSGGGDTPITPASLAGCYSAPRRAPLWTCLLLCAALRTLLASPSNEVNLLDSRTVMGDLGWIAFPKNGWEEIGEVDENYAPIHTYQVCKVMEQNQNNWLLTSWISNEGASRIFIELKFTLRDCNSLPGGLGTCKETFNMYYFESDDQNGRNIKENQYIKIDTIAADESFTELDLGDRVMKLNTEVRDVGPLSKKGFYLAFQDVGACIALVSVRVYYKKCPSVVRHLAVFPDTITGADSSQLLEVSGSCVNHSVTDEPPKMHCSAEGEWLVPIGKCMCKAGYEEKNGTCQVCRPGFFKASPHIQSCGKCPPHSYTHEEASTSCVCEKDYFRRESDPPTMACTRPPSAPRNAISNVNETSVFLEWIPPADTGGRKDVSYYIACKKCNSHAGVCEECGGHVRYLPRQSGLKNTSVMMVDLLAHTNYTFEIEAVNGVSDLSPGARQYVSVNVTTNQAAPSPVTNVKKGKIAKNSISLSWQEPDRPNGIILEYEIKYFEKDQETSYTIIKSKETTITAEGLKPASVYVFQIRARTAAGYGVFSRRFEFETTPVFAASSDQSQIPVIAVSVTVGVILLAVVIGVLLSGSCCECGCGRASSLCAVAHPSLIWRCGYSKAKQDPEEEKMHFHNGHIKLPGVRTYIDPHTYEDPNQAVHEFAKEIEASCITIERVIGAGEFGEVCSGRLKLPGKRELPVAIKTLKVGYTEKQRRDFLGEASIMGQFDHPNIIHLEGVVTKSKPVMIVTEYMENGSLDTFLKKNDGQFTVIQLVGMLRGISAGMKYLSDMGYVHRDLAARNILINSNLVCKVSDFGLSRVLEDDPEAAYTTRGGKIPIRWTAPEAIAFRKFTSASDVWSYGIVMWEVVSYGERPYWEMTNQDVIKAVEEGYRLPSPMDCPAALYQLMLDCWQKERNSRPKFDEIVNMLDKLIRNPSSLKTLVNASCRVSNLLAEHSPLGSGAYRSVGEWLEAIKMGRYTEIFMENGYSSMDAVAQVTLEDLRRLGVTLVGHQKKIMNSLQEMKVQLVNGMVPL

On to `CO[C@H]1C[C@@H]2CC[C@@H](C)[C@@](O)(O2)C(=O)C(=O)N2CCCC[C@H]2C(=O)O[C@H]([C@H](C)C[C@@H]2CC[C@@H](O)[C@H](OC)C2)CC(=O)[C@H](C)/C=C(\C)[C@@H](O)[C@@H](OC)C(=O)[C@H](C)C[C@H](C)/C=C/C=C/C=C/1C`, for which the residual activity in [1] came out at 129%; in [2], 104%; in assay [3] it was 100%; in [4] it was 112%; in assay [5] it was 116%; in assay [6] it was 100%. The residual activity in assay [7] is 92%; in assay [8] it was 96%; in assay [9] it was 119%; in [10], 101%.
